Among the data in PubChem BioAssay (NCATS) are Potency values, retold here.

Results filed as inconclusive are left out. Activity calls are given as the source filed them. Calls come from the whole dose curve; as a rule, active = well fitted curve in the direction sought with a large enough effect; inconclusive = small, poorly fitted or top-dose-only effect, or another doubt; inactive = no such curve, though single readings can be large; an effect the other way counts as inactive or inconclusive.

Assay [1] is described as follows: NS1 protein of Zika virus - qHTS assay to identify small molecule inhibitors in human HEK 293 cells (AID 1347053). Note: series mostly up to about 46 µM; nearly all actives have a fitted effect of over 55% in size. The gist of the method: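 HEK 293; 20 h pre-culture, 37 C/5% CO2; cpd 1 h pre-infection; ZIKV MR766, MOI = 0.5, 24 h, 37 C; TR-FRET NS1 readout (two anti-NS1 Abs); norm. to no-virus vs infected.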
(In general: In qHTS, concentration-response curves come from the screen itself.)

A short description of assay [2]: qHTS of pediatric cancer cell lines to identify multiple opportunities for drug repurposing: Primary screen for TC32 cells (AID 1347089). Note: nearly all actives have a fitted effect of over 60% in size. The gist of the method: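 Measured quantity: luminescence from CellTiter-Glo, reflecting metabolically active TC32 cells following 48 h of compound. Curves came straight from multi-point titrations, with 8 or 11 points in primary and 11 in confirmatory screening.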

Assay [3] can be described thus: qHTS of pediatric cancer cell lines to identify multiple opportunities for drug repurposing: Primary screen for DAOY cells (AID 1347090). Note: nearly all actives have a fitted effect of over 55% in size. Note: potency is the fitted concentration of half-maximal effect. In short, it runs like this:
(§1)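 Viability measured as metabolically active cells via CellTiter-Glo luminescence following 48 hours of compound exposure, 11-point dilutions in confirmatory testing. 500-1,000 cells/well plated 5 hours before dosing; controls were DMSO and 2.3 µM bortezomib.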

A short description of assay [4]: qHTS of pediatric cancer cell lines to identify multiple opportunities for drug repurposing: Primary screen for SJ-GBM2 cells (AID 1347091). In short, it runs like this: as §1
A short description of assay [5]: qHTS of pediatric cancer cell lines to identify multiple opportunities for drug repurposing: Primary screen for SK-N-MC cells (AID 1347093). Note: potency is the fitted concentration of half-maximal effect. In short, it runs like this: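 Metabolically active cells were quantified by ATP-dependent luminescence (CellTiter-Glo, 15 min at room temperature) following 48 h treatment. Cells had been plated at 500-1,000 per well and settled for 5 h beforehand.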

A short description of assay [6]: qHTS of pediatric cancer cell lines to identify multiple opportunities for drug repurposing: Primary screen for BT-37 cells (AID 1347094). Note: series mostly up to about 57 µM. In short, it runs like this:
(§2)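 Readout: CellTiter-Glo luminescence, 48 h treatment. Controls DMSO (neutral) and bortezomib 2.3 µM final (positive). Potency and efficacy taken from primary-screen concentration-response curves.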

Assay [7] can be described thus: qHTS of pediatric cancer cell lines to identify multiple opportunities for drug repurposing: Primary screen for NB-EBc1 cells (AID 1347095). In short, it runs like this:
as §2

Assay [8] can be described thus: qHTS of pediatric cancer cell lines to identify multiple opportunities for drug repurposing: Primary screen for U-2 OS cells (AID 1347096). Note: nearly all actives have a fitted effect of over 50% in size. The gist of the method:
(§3)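 Viability after 48 h compound treatment at 37C, 500-1,000 cells/well, read as ATP luminescence with CellTiter-Glo. Primary screens used 11-point (MIPE, 0.78 nM-46 µM) or 8-point (NPC, 0.59 nM-46 µM) final concentrations; follow-up screens used 11-point dilutions.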

Assay [9] can be described thus: qHTS of pediatric cancer cell lines to identify multiple opportunities for drug repurposing: Primary screen for Saos-2 cells (AID 1347097). Note: nearly all actives have a fitted effect of over 40% in size. In short, it runs like this: as §2
Assay [10] in a line: qHTS of pediatric cancer cell lines to identify multiple opportunities for drug repurposing: Primary screen for SK-N-SH cells (AID 1347098). Note: nearly all actives have a fitted effect of over 65% in size. In short, it runs like this:
(§4)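 Cells (500-1,000/well) rested 5 h, then received compounds for 48 h; metabolically active cells were measured by CellTiter-Glo luminescence. Final concentrations spanned up to 46 µM (MIPE, 11-point) or 0.59 nM-46 µM (NPC, 8-point) in primary screens, 11-point in follow-ups.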

Assay [11] in a line: qHTS of pediatric cancer cell lines to identify multiple opportunities for drug repurposing: Primary screen for NB1643 cells (AID 1347099). Note: nearly all actives have a fitted effect of over 50% in size. In short, it runs like this:
as §2

A short description of assay [12]: qHTS of pediatric cancer cell lines to identify multiple opportunities for drug repurposing: Primary screen for LAN-5 cells (AID 1347100). The gist of the method:
as §3

Assay [13] in a line: qHTS of pediatric cancer cell lines to identify multiple opportunities for drug repurposing: Primary screen for BT-12 cells (AID 1347101). Note: nearly all actives have a fitted effect of over 25% in size. The gist of the method:
as §4

The nature of assay [14]: qHTS of pediatric cancer cell lines to identify multiple opportunities for drug repurposing: Primary screen for Rh18 cells (AID 1347102). Note: nearly all actives have a fitted effect of over 65% in size. The gist of the method: as §3
The nature of assay [15]: qHTS of pediatric cancer cell lines to identify multiple opportunities for drug repurposing: Primary screen for OHS-50 cells (AID 1347103). Note: nearly all actives have a fitted effect of over 40% in size. In short, it runs like this:
as §4

Assay [16] in a line: qHTS of pediatric cancer cell lines to identify multiple opportunities for drug repurposing: Primary screen for A673 cells (AID 1347092). Note: nearly all actives have a fitted effect of over 45% in size. In short, it runs like this:
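Cells are plated, rested 5 h, dosed by pintool, incubated 48 h, then lysed with CellTiter-Glo and read by luminescence. DMSO is the neutral control; bortezomib at 2.3 uM final is the positive control.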

With `CC(=O)N(c1onc(C)c1C)S(=O)(=O)c1ccc(N)cc1`, the Potency entry in [1], in assay [2], in assay [3], in assay [4], in assay [5] and in assay [6] was “inactive” throughout. Also, the Potency result in [7], in [8], in assay [9], in assay [10], in assay [11] and in [12] was “inactive” throughout. The Potency result in assay [13], in assay [14] and in [15] was “inactive” in each case.
For the compound `C[C@H](N)C(=O)N[C@@H](C)C(=O)NC1[C@H]2CN(c3nc4c(cc3F)c(=O)c(C(=O)O)cn4-c3ccc(F)cc3F)C[C@@H]12` (some centres undefined), the Potency entry in assay [1], in assay [2], in [3], in assay [4], in assay [5] and in assay [7] was “inactive” throughout. Besides, the Potency entry in assay [8], in assay [14] and in assay [15] was “inactive” in each case.
Consider `CO/N=C(/C(=O)N[C@@H]1C(=O)N2C(C(=O)[O-])=C(C[n+]3ccn4ncccc43)CS[C@H]12)c1nsc(N)n1`, for which the Potency result in [1], in assay [2], in assay [3], in [4], in assay [5] and in [6] was “inactive” throughout. For the same compound, the Potency result in [9], in assay [10], in assay [11], in [12], in [13] and in assay [14] was “inactive” in each case. In [15], the Potency result is “inactive”.
For `C#Cc1ccc(-c2ccccc2F)cc1`, the Potency result in [1], in assay [2], in [3], in [4], in assay [5] and in assay [6] was “inactive” throughout. Also, the Potency entry in assay [8], in [9], in assay [10], in [11], in [12] and in assay [13] was “inactive” in each case. For the same compound, the Potency result in assay [14] and in assay [15] was “inactive” each time.
Turning to `CCCc1ccc(OCC(=O)N2CCN(C(=O)COc3ccc(CCC)cc3OC)CC2)c(OC)c1`, the Potency entry in [1], in assay [2], in assay [3], in [16], in assay [5] and in assay [6] was “inactive” throughout. Further, the Potency entry in assay [8], in assay [9], in assay [10], in assay [11], in assay [13] and in assay [14] was “inactive” each time. Besides, in [15], the Potency entry is “inactive”.
Take `Cc1cccc(N(C)C(=S)Oc2ccc3c(c2)C2CCC3C2)c1` (centres undefined): the Potency result in [1], in [2], in assay [10] and in [12] was “inactive” in each case. For the same compound, the Potency in [3] is 26.6 µM (active).
As to `Cn1c(=O)c2c(ncn2CC(=O)O)n(C)c1=O`, the Potency entry in assay [1], in assay [2], in [4], in assay [16], in [5] and in assay [6] was “inactive” each time. Besides, the Potency entry in [7], in assay [8], in assay [9], in assay [10], in assay [11] and in [12] was “inactive” throughout. Further, the Potency entry in [13], in assay [14] and in [15] was “inactive” throughout.
Turning to `O=C1CC2(CCCC2)CC(=O)N1CCNCC1COc2ccccc2O1` (centres undefined), the Potency entry in [1], in assay [2], in [4], in assay [16], in assay [5] and in [6] was “inactive” throughout. Further, the Potency entry in [7], in assay [8], in assay [9], in assay [10], in [11] and in [12] was “inactive” in each case. In addition, the Potency entry in assay [13], in assay [14] and in assay [15] was “inactive” in each case.
Take `O=C(Oc1ccccc1)c1cccc(C(=O)Oc2ccccc2)c1`: the Potency entry in assay [1], in assay [2], in assay [4], in assay [16], in [5] and in assay [6] was “inactive” throughout. The Potency result in [7], in [8], in assay [9], in assay [10], in assay [11] and in assay [12] was “inactive” throughout. The Potency result in assay [13], in assay [14] and in assay [15] was “inactive” in each case.
In the case of `O=C(Nc1ccc(S(=O)(=O)N2CCOCC2)cc1)c1cc(Cl)ccc1NS(=O)(=O)c1ccc(Cl)s1`, the Potency entry in assay [1], in assay [2], in assay [3], in assay [16], in [6] and in [8] was “inactive” throughout. Besides, the Potency entry in assay [10], in [11], in [12], in [13], in assay [14] and in assay [15] was “inactive” in each case. For the same compound, the Potency in assay [5] was 18.8 µM (active).
Consider `c1ccc(C(O[C@H]2CCCN(CCc3ccc4c(c3)OCO4)C2)c2ccccc2)cc1`, for which the Potency result in assay [1], in assay [2], in assay [3], in [16], in assay [7] and in [8] was “inactive” each time. Further, the Potency result in assay [9], in assay [11], in [12], in assay [13] and in assay [14] was “inactive” throughout.
Turning to `CC(C)C(=O)Nc1cccc(C(F)(F)F)c1`, the Potency entry in assay [1], in [2], in assay [4], in assay [16], in [5] and in [6] was “inactive” each time. For the same compound, the Potency entry in [7], in [8], in assay [9], in assay [10], in [11] and in assay [12] was “inactive” throughout. The Potency entry in assay [13] and in [14] was “inactive” throughout.
As to `Nc1ccc(O)cc1`, the Potency result in assay [1], in [2], in assay [3], in [4], in [6] and in [7] was “inactive” each time. In addition, the Potency result in assay [10], in assay [13] and in assay [14] was “inactive” each time.
On to `O=C(O)c1cn(C2CC2)c2cc(Cl)c(F)cc2c1=O`, for which the Potency result in assay [1], in [2], in assay [4], in assay [16], in assay [5] and in assay [6] was “inactive” throughout. Besides, the Potency result in assay [7], in assay [8], in [9], in assay [10], in assay [11] and in [12] was “inactive” each time. For the same compound, the Potency result in assay [13] and in [15] was “inactive” in each case.
In the case of `CCCCOCCOC(=O)c1cccnc1`, the Potency entry in assay [1], in assay [2], in assay [3], in assay [4], in assay [5] and in assay [6] was “inactive” in each case. Also, the Potency result in assay [8], in assay [9], in assay [10], in assay [11], in assay [12] and in assay [13] was “inactive” in each case. Moreover, the Potency result in assay [14] and in assay [15] was “inactive” in each case.
Turning to `CC(CC1c2ccccc2CCc2ccccc21)CN(C)C` (centres undefined), the Potency result in [1], in [2], in assay [3], in assay [16], in [7] and in assay [8] was “inactive” in each case. For the same compound, the Potency entry in assay [11], in assay [12] and in [14] was “inactive” in each case.
On to `COc1cc2c(cc1OC)CN(C(=O)[C@H](C)N[C@@H](CCc1ccccc1)C(=O)O)[C@H](C(=O)O)C2`, for which the Potency entry in assay [1], in assay [2], in assay [3], in assay [16], in assay [5] and in assay [6] was “inactive” in each case. Also, the Potency result in [8], in assay [9], in assay [10], in assay [11], in assay [13] and in [14] was “inactive” throughout. Besides, in assay [15], the Potency entry is “inactive”.
As to `CN(C(=O)C(Cl)Cl)c1ccc(OC(=O)c2ccco2)cc1`, the Potency entry in [1], in assay [2], in assay [3], in assay [4], in assay [5] and in assay [6] was “inactive” in each case. The Potency entry in [8], in assay [9], in [10], in assay [11], in assay [13] and in assay [14] was “inactive” each time. For the same compound, in assay [15], the Potency entry is “inactive”.
